# A selection: hits, their analogues and other compounds. The true share with any hit is near 3.9%.
# WT yeast gro inh = growth inhibition of WT yeast, mitochondrial fusion screen; actives 2.1% (n = 190,000); inhibition, % at 10 µM; mitochondrial fusion phenotypic screen, WT strain; in the data active = inhibition above about 58%; tested in S. cerevisiae
# TPT1 inhibitor = inhibitors of Candida albicans tRNA 2'-phosphotransferase TPT1 | actives 0.81% (n = 300,000) | AID 1962 | recombinant caTPT1, FP RNA substrate dephosphorylation | inhibition, % at 5 µM;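 active = inhibition above the mean of all tested compounds plus 3 SD, set per screening campaign, cut at about 24% in these data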;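 note: plate controls were DMSO alone for no effect and ferristatin control at 100 nM for full effect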
# Platelet DG rel = modulates dense granule release in human platelets | human platelet-rich plasma, SFLLRN dense granule ATP release, luminescence | inhibition, %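 (compounds screened at 7.5 µM in platelet-rich plasma)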 | actives 0.22% (n = 300,000);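 active = mean replicate score, as percent of positive control, at or above 50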
# Rtt109 HAT inh = blocks Candida albicans Rtt109/Vps75 acetyltransferase activity | actives 0.16% (n = 330,000) | Q5AAJ8 | inhibition, % at 34.9 µM | purified Rtt109/Vps75, ThioGlo CoA-SH fluorescence, 4 h;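 active = inhibition of at least 50% in every replicate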
# PHOSPHO1 block = PHOSPHO1 (human) inhibition. Q8TCT1. recombinant PHOSPHO1, absorbance phosphatase assay. actives 1.1% (n = 290,000). inhibition, % at 13.3 µM. AID 1565; in the data active = inhibition above about 60%
# Target sequence (Q8TCT1 whole entry, looked up): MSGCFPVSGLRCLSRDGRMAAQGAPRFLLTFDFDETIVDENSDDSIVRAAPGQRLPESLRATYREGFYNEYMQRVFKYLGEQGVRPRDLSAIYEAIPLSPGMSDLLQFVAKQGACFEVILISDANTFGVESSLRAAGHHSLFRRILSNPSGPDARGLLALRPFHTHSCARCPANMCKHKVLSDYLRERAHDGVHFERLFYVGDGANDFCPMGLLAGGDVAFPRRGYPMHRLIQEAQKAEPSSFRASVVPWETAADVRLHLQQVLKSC
# SKKanGAS inh = SKKanGAS growth inhibition; AID 1662; S. pyogenes SKKanGAS, kanamycin growth, BacTiter-Glo, 6 h; inhibition, % at 7.5 µM; actives 1.3% (n = 300,000);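 active = mean replicate score, as percent of positive control median, at least 50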;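 note: strain carries kanamycin resistance gene driven by streptokinase promoter and grows in 40 µg/ml kanamycin; loss of luminescence reflects streptokinase promoter inhibition or plain growth inhibition; 0% = median of DMSO wells and 100% = positive control at its reference dose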
# Active calls of the source: *; x = no result given.
SMILES,WT yeast gro inh,TPT1 inhibitor,Platelet DG rel,Rtt109 HAT inh,PHOSPHO1 block,SKKanGAS inh
C=CCn1cc(C(=O)N2CCN(c3ccccc3)CC2)c(=O)c2cc(S(=O)(=O)N3CCCC3)ccc21,x,2.0,-0.1,5.6,-9.6,-0.4
CCOC(=O)Cn1nc(-c2ccccc2)c2ccccc2c1=O,x,0.7,-3.9,x,-10.7,8.5
Cc1csc(NC(=O)c2ccc(C)c([N+](=O)[O-])c2)n1,28.4,-2.5,2.3,-3.8,13.5,-0.8
COc1ccc(NC2CCCN(C(=O)c3ccc(C)c(N4CCNC4=O)c3)C2)cc1 (stereo not drawn),x,-0.2,6.5,10.9,-38.8,5.9
CC(NC(=O)c1ccccc1SCC(=O)N1CCCC1)c1ccc(F)cc1 (stereo not drawn),x,0.3,16.7,0.2,14.7,-1.2
Cc1nc(NC(=O)c2ccc(Cl)cc2)sc1Cc1ccc2c(c1)OCO2,0.8,2.1,-6.6,x,71.2*,21.9
Cc1nnc(C)n1/N=C/c1c(O)ccc2ccccc12,x,3.2,-0.1,-6.0,36.9,-2.1
COc1cccc(COC(=O)C2CCN(S(=O)(=O)c3ccc(C)cc3C)CC2)c1OC,x,-1.4,-5.3,-1.7,x,8.0
CCn1cc(C(=O)NCCc2ccccc2)c(=O)c2cc(F)c(N3CCN(C)CC3)cc21,62.4*,-3.9,2.6,4.0,9.7,4.6
CCOC(=O)C(NC(=O)c1ccccc1Cl)(Nc1ccc(C)c(C)c1)C(F)(F)F (stereo not drawn),27.5,0.3,5.9,5.8,14.7,2.8
CC(=O)Nc1nnc(CCS(=O)(=O)c2ccc(C)c(C)c2)s1,-3.7,-3.9,0.7,58.8*,18.8,5.0
COCCC(=O)N1CCC(Oc2ccc(C(=O)N3CCCCC3COC)cc2)CC1 (stereo not drawn),x,1.2,-6.0,-5.6,29.3,1.7
C/C(N)=C(/C#N)C(=O)CSc1nc2scc(-c3ccc(F)cc3)c2c(=O)n1C,-0.5,3.8,3.6,-8.6,20.4,70.4*
CCN(Cc1cc2ccc(C)cc2[nH]c1=O)C(=O)c1ccncc1,60.2*,x,39.4,x,-2.4,7.1
COc1ccc(CCN(C(=S)Nc2ccccc2)C2CC(=O)N(c3ccccc3)C2=O)cc1 (stereo not drawn),6.2,4.6,11.5,-4.7,6.1,25.5
Cc1cccc(C(=O)NC(=S)NNC(=O)c2ccc(Cl)cc2)c1,51.4,3.3,-11.3,-5.7,12.1,105.4*
O=C(CN1CCN(S(=O)(=O)c2ccc(F)cc2)CC1)NC1CCCC1,x,-0.8,-59.0,-6.1,60.6*,11.8
CCc1cc[n+](-c2nc([O-])sc2C=O)cc1,-10.3,-72.4,-33.8,4.1,79.2*,7.3
CC1CN(C(=O)N(C)C)CCN1C(=O)N(C)C (stereo not drawn),65.7*,-0.2,-1.5,0.9,-1.5,0.4
C[n+]1ccc(/C=C/c2ccccc2O)c2ccccc21,64.6*,-0.4,-2.8,x,-29.0,-20.5
CCCCN=C(NNc1ccc(Br)cc1)C(=O)OCC,64.4*,-0.3,-20.4,-2.0,2.1,9.1
CC(NC(=O)CSc1nc(C2CC2)n(-c2ccccc2)n1)c1ccco1 (stereo not drawn),x,x,x,0.3,x,x
O=C(NC1=C(Nc2ccc(F)cc2)C(=O)c2ccccc2C1=O)c1ccc(Cl)cc1,67.3*,0.6,0.1,2.0,0.3,51.2*
N#C/C(=C\c1c(Cl)cccc1Cl)c1nn(-c2ccccc2)c(-n2cccc2)c1C#N,x,1.8,1.4,56.1*,3.8,5.7
CC(=O)c1cccc(NC(=O)C(C)OC(=O)CN2C(=O)NC(C)(C)C2=O)c1 (stereo not drawn),x,x,x,4.0,x,x
SMILES,WT yeast gro inh,TPT1 inhibitor,Platelet DG rel,Rtt109 HAT inh,PHOSPHO1 block,SKKanGAS inh
COc1cc(C2C3=C(COC3=O)Oc3cc4c(cc32)OCO4)cc(OC)c1OC(C)=O (stereo not drawn),x,x,x,-0.1,x,x
c1csc(Cc2nn3c(-c4ccncc4)nnc3s2)c1,0.2,-1.4,5.3,4.5,72.2*,0.6
CCCn1ncc(CN2CCC(C(=O)Nc3cccc(-c4cccc(F)c4)c3)CC2)c1C,x,-1.0,-5.1,8.8,36.4,-15.1
S=C(Nc1cccc2ccccc12)NN1CCCCCC1,x,x,x,6.7,x,x
Nc1nc(NCCOCCO)nc(N2CCCCCC2)c1[N+](=O)[O-],x,x,5.6,-7.3,32.6,76.8*
COC(=O)/C(=C(/F)Sc1cc(C)c(O)c(C)c1)C(F)(F)F,94.1*,-1.4,2.7,4.2,63.7*,3.5
N#CCCN(C(=O)COC(=O)c1ccc(S(=O)(=O)N2CCCC2)cc1)c1cccc(Cl)c1,x,x,x,-6.7,x,x
Nc1c(C(=O)c2ccccc2)oc2ccc([N+](=O)[O-])cc12,x,-1.1,-1.4,55.3*,-10.5,-0.6

# Assay outcomes: PubChem BioAssay, several laboratories
